Shown are actives, neighbours in structure and some others; about 3.6% of the full set was active somewhere.
Pf apPOL inh = Pf-apPOL DNA polymerase inhibition | Recombinant Pf-apPOL, molecular beacon fluorescence, 1.5 h | inhibition, % at 10 µM | actives 0.25% (n = 210,000)
mHTT-CaM PPI inh = inhibitors of human mutant huntingtin-calmodulin interaction; P42858; AlphaScreen His-mHTT/GST-CaM binding, luminescence; inhibition, % at 15 µM; actives 3.6% (n = 190,000); AID 1671202
Target sequence (P42858 whole entry, looked up, change not shown): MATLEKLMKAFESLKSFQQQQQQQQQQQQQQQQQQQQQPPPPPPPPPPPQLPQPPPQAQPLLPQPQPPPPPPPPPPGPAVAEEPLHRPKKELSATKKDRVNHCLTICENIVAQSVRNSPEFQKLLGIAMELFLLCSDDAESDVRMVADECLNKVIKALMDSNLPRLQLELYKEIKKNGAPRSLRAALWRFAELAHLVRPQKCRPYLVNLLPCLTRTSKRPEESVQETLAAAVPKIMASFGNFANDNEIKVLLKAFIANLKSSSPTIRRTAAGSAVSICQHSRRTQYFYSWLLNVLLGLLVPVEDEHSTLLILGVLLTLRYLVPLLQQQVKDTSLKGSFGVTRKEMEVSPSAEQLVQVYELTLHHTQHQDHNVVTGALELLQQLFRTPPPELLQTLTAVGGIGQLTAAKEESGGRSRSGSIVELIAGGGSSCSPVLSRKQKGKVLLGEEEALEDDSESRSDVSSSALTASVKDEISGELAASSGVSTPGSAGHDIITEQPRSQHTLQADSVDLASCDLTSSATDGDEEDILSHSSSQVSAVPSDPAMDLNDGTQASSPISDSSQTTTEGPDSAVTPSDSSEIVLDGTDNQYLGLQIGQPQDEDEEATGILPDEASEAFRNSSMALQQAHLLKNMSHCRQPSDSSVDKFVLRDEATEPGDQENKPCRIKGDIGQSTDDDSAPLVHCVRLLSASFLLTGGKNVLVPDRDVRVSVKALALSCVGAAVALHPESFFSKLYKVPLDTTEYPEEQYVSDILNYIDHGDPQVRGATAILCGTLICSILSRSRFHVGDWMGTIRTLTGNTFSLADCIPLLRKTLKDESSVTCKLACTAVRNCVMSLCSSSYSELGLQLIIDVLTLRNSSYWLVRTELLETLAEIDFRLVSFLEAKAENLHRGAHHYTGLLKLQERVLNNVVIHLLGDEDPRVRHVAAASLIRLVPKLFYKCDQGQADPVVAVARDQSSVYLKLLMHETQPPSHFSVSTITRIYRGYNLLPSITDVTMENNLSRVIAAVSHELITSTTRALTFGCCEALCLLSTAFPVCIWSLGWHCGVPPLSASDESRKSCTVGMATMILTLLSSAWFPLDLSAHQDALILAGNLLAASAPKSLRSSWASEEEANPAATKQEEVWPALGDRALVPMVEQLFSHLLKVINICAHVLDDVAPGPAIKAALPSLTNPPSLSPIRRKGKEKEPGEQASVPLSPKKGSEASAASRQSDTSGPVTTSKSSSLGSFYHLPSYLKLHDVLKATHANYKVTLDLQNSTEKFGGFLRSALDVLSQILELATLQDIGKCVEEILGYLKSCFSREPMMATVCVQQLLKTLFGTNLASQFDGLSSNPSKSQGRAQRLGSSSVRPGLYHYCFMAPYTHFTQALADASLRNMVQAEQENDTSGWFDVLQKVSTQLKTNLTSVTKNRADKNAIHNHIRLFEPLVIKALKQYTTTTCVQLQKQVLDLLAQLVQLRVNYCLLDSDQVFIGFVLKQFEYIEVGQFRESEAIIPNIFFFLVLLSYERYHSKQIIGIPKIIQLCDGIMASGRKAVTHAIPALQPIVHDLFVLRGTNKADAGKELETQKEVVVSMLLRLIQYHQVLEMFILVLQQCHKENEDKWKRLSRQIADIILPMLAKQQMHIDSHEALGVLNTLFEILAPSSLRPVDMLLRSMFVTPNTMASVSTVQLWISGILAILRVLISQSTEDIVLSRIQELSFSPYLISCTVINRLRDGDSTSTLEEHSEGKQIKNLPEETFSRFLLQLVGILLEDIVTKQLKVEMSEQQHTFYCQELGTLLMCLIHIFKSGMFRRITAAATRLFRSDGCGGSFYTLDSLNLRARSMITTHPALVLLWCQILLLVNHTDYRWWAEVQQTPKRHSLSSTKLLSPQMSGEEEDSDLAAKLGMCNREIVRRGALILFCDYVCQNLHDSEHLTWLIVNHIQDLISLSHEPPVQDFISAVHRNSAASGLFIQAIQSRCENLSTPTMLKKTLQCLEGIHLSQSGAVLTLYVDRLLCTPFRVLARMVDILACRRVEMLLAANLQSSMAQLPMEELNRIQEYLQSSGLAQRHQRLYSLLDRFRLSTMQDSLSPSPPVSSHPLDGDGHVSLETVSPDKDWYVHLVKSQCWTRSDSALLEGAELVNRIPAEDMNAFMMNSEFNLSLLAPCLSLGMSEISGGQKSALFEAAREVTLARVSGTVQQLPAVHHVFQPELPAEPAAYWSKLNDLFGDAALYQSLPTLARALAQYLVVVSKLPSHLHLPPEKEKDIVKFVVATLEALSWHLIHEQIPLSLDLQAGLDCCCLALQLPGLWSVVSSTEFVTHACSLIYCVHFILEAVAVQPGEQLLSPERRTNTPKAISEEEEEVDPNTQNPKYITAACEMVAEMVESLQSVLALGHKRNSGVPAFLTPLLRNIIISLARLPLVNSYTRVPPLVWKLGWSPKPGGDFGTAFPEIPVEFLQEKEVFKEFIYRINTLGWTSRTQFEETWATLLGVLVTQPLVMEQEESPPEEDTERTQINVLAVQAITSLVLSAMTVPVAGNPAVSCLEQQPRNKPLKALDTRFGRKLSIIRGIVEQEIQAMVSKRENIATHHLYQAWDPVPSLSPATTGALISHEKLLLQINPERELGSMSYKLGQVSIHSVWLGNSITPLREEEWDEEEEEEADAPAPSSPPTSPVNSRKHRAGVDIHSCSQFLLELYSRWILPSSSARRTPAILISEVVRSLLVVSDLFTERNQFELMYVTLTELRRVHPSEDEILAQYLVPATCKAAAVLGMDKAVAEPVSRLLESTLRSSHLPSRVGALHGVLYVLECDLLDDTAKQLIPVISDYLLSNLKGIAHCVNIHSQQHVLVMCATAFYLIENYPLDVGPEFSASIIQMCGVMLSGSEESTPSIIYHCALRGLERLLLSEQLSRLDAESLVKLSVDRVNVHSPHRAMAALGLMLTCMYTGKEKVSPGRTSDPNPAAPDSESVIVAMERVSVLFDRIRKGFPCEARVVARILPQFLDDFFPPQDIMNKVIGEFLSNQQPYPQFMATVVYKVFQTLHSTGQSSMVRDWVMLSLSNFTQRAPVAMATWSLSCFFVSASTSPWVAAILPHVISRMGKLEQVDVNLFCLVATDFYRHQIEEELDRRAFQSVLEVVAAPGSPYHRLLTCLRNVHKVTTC
Each line names hits and unclear results; the compound was inactive in the other large screens. Rule as the data show it: active = inhibition above about 50%; inactive = the rest.

O=C(NCc1cccs1)Nc1nc(-c2ccccn2)cs1	mHTT-CaM PPI inh 100
Cc1cc(Cl)ccc1OCC(O)CNC(C)c1ccccc1 (configuration not stated)	mHTT-CaM PPI inh 58
O=C(Nc1ccc(N2CCOCC2)cc1)c1ccc(Cl)cc1Cl	none
Cc1cc2c(c(=O)o1)C(c1ccc(Cl)cc1Cl)C(C#N)=C(N)O2 (configuration not stated)	none
Cc1sc2nc(SCC(N)=O)n(-c3ccc(Cl)c(Cl)c3)c(=O)c2c1C	none
COc1ccc(CN2CCc3nc(N4CCC(C)CC4)ncc3C2)c(OC)c1	mHTT-CaM PPI inh 74
O=C(c1ccc(F)cc1)N1CCC(CCNS(=O)(=O)c2ccccc2Cl)CC1	none
COc1ccc(NCC(=O)N2c3ccccc3Sc3ccccc32)cc1	mHTT-CaM PPI inh 60
COc1ccc(C2CCC3(CCC(=O)N3CCOC(=O)C(C)C)CC2)cc1 (configuration not stated)	none
CSc1nc2ccccc2n1CC(=O)NC(c1ccccc1)c1ccccc1	mHTT-CaM PPI inh 57
c1ccc(-c2ccccn2)nc1	none (no result: mHTT-CaM PPI inh)
Cc1ccnc(Nc2nc(C)c(C(=O)N3CCCC3)s2)c1	none
O=C(CN1CCCC1)C12CC3CC(C1)CC(c1ccccc1)(C3)C2	none
COc1ccc2[nH]cc(CCN3CC(C(=O)Nc4ccc(F)c(Cl)c4)CC3=O)c2c1 (configuration not stated)	mHTT-CaM PPI inh 55
COc1ccc(-c2csc(Nc3ccc(S(N)(=O)=O)cc3)n2)cc1OC	mHTT-CaM PPI inh 50.5
COc1ccc(CCNC(=O)c2cc3n(n2)CCCN(Cc2ccccc2)C3=O)cc1OC	none
CCc1c(C)nc2[nH]nc(-c3ccccc3)n2c1=O	none
O=C(Nc1ccccc1F)c1ccc2nc(-c3ccco3)c(-c3ccco3)nc2c1	none
O=c1cc(CN2CCC3(CC2)OCCO3)c2ccc(O)c(O)c2o1	none
COc1ccc(-c2ccc(CN3C(C(C)C)C(=O)N(Cc4cn(CCC5OCCO5)nn4)CCS3(=O)=O)cc2)cn1 (configuration not stated)	none
CC(C)CC1C(=O)N(Cc2cn(CCC3OCCCO3)nn2)CCS(=O)(=O)N1Cc1ccc(-c2ccccc2)cc1 (configuration not stated)	mHTT-CaM PPI inh 54
COc1cccc(-c2nc(C3CCN(C(=O)c4ccc(Cl)c(Cl)c4)CC3)no2)c1	mHTT-CaM PPI inh 97.1
COc1cc(C=C2Oc3c(ccc(O)c3C)C2=O)cc(OC)c1OC	none
COc1ccc(C(Nc2ccccn2)c2ccc3ccc(C)nc3c2O)cc1 (configuration not stated)	mHTT-CaM PPI inh 72
CC(C)(C)C(=O)NC(=O)Nc1cccc2nsnc12	none
Clc1ccc(Nc2nc(N3CCOCC3)c3ccccc3n2)cc1	none
Cc1cc2[nH]c(C(=O)Nc3ccc(Cl)cc3F)c(CN3CCOCC3)c2s1	none
Fc1ccc(Cn2cnc3ccccc32)cc1	none
O=C(CSc1nnc(COc2ccc3c(c2)CCCC3)o1)NCc1ccccc1	Pf apPOL inh 95
CSc1ccc(CN2CCC(c3nc4cccnc4n3C)C2)cc1 (configuration not stated)	none
O=C1CC(c2ccccc2)CC2=C1C(c1ccc(Br)cc1)Nc1ccccc1N2 (configuration not stated)	mHTT-CaM PPI inh 79
CN(C)C=C1Cc2ccccc2C1=O	none (no result: mHTT-CaM PPI inh)
CN(C)c1ccc(C2(c3ccc(N(C)C)cc3)OC(=O)c3ccccc32)cc1	mHTT-CaM PPI inh 86
CNC(=O)c1cc(Nc2nnc(-c3ccc(C)cc3)c3ccccc23)ccc1OC	mHTT-CaM PPI inh 71.6
O=C1C2C(c3ccccc3)CC=CC2[C@H](c2cccc(Br)c2)N1Cc1ccccc1 (some centres not stated)	mHTT-CaM PPI inh 100
COc1ccc(-c2cnnn2-c2ccc(NC(=O)c3ccc(Br)o3)cc2)cc1	none
Cc1ccc(CNS(=O)(=O)c2ccc3nc(-c4ccccc4)[nH]c3c2)cc1	none
CCOc1ccc(NC2=CC(=NS(=O)(=O)c3ccc(F)cc3)c3ccccc3C2=O)cc1	mHTT-CaM PPI inh 67
CCCCNC(=O)CN1C(=O)/C(=C/c2ccc(C(F)(F)F)cc2)Sc2ccccc21	none
COc1cc2c(cc1OC)CN(Cc1ccccc1Cl)CC2	none
COc1cccc(NC(=O)c2cccc(N3CCNC(c4ccccc4)C3)n2)c1 (configuration not stated)	none
CCCn1cc2c3c(cccc31)CN(C(=O)NCCCOC)CC2	none
NC(=O)C1CCN(C(=O)Cc2cc(-c3ccco3)on2)CC1	Pf apPOL inh 73
COC(=O)C(C)Oc1ccc2c(c1)OC(=Cc1cccc(OC)c1)C2=O (configuration not stated)	none
CN(C)c1ccc(CNS(=O)(=O)c2ccc3[nH]c4c(c3c2)CCCCC4)cc1	mHTT-CaM PPI inh 55
CCN(CC)CCN(C)Cc1ccccc1F	none
N#Cc1c(C(F)(F)F)cc(-c2ccccc2)nc1SCCC(N)=O	none
Oc1c(C=Nc2ccc(F)cc2)[nH]c2ccc(Br)c(Cl)c12	none
CCN(c1cccc(C)c1)c1ncnc(N)c1[N+](=O)[O-]	none
O=C(NCCc1csc(C2CCCN(C(=O)c3ccccc3)C2)n1)C1CCC1 (configuration not stated)	none
COc1ccc(C2C=C(c3ccc(C)cc3)Nc3nnnn32)c(OC)c1 (configuration not stated)	none
CCN(CC)C(=O)c1c(C)sc2ccn(C)c(=O)c12	none
CNC(=O)CN1C(=O)/C(=C/c2ccc(C(F)(F)F)cc2)Sc2ccccc21	none
O=C(Oc1ccc2c(c1)OC(=CC1=Cc3ccccc3OC1)C2=O)c1cccs1	mHTT-CaM PPI inh 79
C(=C\c1nn2cnnc2s1)/c1ccccc1	none (no result: Pf apPOL inh)
Cc1ccc(C(=O)N2N=C3CCCCC3C2(O)C(F)(F)F)cc1Cl (configuration not stated)	none
CCN(CC)S(=O)(=O)N1CCC(C(=O)NC2CCCc3ccccc32)CC1 (configuration not stated)	none
O=C(NCc1ccc2c(c1)OCO2)c1cn2c(n1)CCCC2	none
COc1ccccc1NC(=O)c1sc2nc(-c3ccccc3)cn2c1C	none

High-throughput results from PubChem BioAssay.
